Laboratory results reported in PubChem BioAssay (NCI).
Several values for one entry are separate records, joined by “and”; a condition that tells them apart may be missing. Equal values may be shown once. About 79,000 compounds went through this panel and 15% of them were active in at least one assay; those are over-represented in the sample as a whole. Unmarked numbers belong to inactive results. Activity calls are given as the source filed them. Cut-off read from the data, not from the text of the source: active = growth inhibition above about 70%; inactive = the rest.

Legend:
[1] = NCI Yeast Anticancer Drug Screen. Data for the rad50 strain (AID 155);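 note: 0% = growth of vehicle-only cultures of the same strain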; settings: S. cerevisiae rad50 strain growth inhibition, stronger effect = higher value
Method in brief: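 Genetically altered yeast (DNA repair pathway); compound treatment; growth inhibition vs vehicle ctrl.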

[2] = NCI Yeast Anticancer Drug Screen. Data for the mec2-1 strain (AID 157); settings: S. cerevisiae mec2-1 strain, stronger effect = higher value
Method in brief: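 Growth inhibition is read against vehicle-treated controls after compound exposure of the mec2-1 yeast strain, which is defective in DNA damage repair or cell cycle control.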

[3] = NCI Yeast Anticancer Drug Screen. Data for the sgs1 mgt1 strain (AID 161);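 note: 0% = growth of cultures given vehicle only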; settings: S. cerevisiae sgs1 mgt1 strain, stronger effect = higher value
Method in brief: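 Growth of a repair-deficient yeast mutant was monitored after compound treatment and expressed as inhibition relative to vehicle-treated cultures.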

[4] = NCI Yeast Anticancer Drug Screen. Data for the cln2 rad14 strain (AID 165);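 note: 0% = growth equal to vehicle treated cultures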; settings: S. cerevisiae cln2 rad14 strain, stronger effect = higher value
Method in brief: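 Growth inhibition, relative to vehicle-treated controls, is the read-out. The test organism is a yeast strain with defined genetic alterations, cln2 rad14.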

[5] = NCI Yeast Anticancer Drug Screen. Data for the bub3 strain (AID 167); settings: S. cerevisiae bub3 mutant strain, stronger effect = higher value
Method in brief: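 Yeast carrying a defined mutation is treated with each compound, and growth is compared with that of vehicle-exposed cells to give inhibition.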

[6] = NCI Yeast Anticancer Drug Screen. Data for the mlh1 rad18 strain (AID 175); settings: S. cerevisiae mlh1 rad18 strain growth inhibition, stronger effect = higher value
Method in brief: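 Cells of a genetically altered yeast strain, deficient in DNA damage repair, were treated with compound. Their growth was then compared with that of vehicle-treated cultures to give inhibition.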

[7] = at 5.0 µM (retest, dose inferred, filed as 0.5)
[8] = at 50.0 µM (retest, dose inferred, filed as 5.0)

| SMILES | growth inhibition [1, 7] | growth inhibition [1, 8] | growth inhibition ([1]; at 50.0 µM) | growth inhibition [2, 7] | growth inhibition [2, 8] | growth inhibition ([2]; at 50.0 µM) | growth inhibition [3, 7] | growth inhibition [3, 8] | growth inhibition ([3]; at 50.0 µM) | growth inhibition [4, 7] | growth inhibition [4, 8] | growth inhibition ([4]; at 50.0 µM) | growth inhibition [5, 7] | growth inhibition [5, 8] | growth inhibition ([5]; at 50.0 µM) | growth inhibition [6, 7] | growth inhibition [6, 8] | growth inhibition ([6]; at 50.0 µM) |
| --- | --- | --- | --- | --- | --- | --- | --- | --- | --- | --- | --- | --- | --- | --- | --- | --- | --- | --- |
| COC1=C(C)C(=O)C2=C(C1=O)C(CO)N1C(C#N)C3CC4C(C1C2N1CCOC41)N3C (centres undefined) | 39% | 51% | 75.8% (active) and 75.5% (active) | 9% | 52% | 85.8% (active) and 89.7% (active) | 20% | 47% | 77.3% (active) and 77.7% (active) | 44% | 80% (active) | 85.1% (active) and 85% (active) | 19% | 76% (active) | 83.2% (active) and 87.9% (active) | 19% | 49% | 78.7% (active) and 81% (active) |
| N#CN(Cc1ccccc1)C(c1ccccc1)(c1ccccc1)c1ccccc1.[Cl][Sn]([c]1ccccc1)([c]1ccccc1)[c]1ccccc1 | 99% (active) | 91% (active) | 97.3% (active) | 100% (active) | 94% (active) | 98.3% (active) | 100% (active) | 91% (active) | 98% (active) | 99% (active) | 85% (active) | 97.5% (active) | 99% (active) | 87% (active) | 98.1% (active) | 99% (active) | 88% (active) | 98% (active) |
| CC(C)c1cccc(C(C)C)c1NC(=O)C(=O)CC(=O)CC(c1ccccc1)c1c(O)c2ccccc2oc1=O (centres undefined) | 8% | 8% | 59.4% | -12% | -12% | 43% | 11% | 11% | 71% (active) | -2% | -2% | 55.2% | -1% | -1% | 70.7% (active) | 7% | 7% | 58.6% |
| Ic1cccc2c1[se]c1ccccc12 | -8% | 22% | 25.2% | 8% | 20% | -4.05% | 0% | 40% | 6.7% | 5% | -28% | -27.8% | -3% | 27% | -11.3% | 9% | 75% (active) | 2.15% |
| COc1ccc(C(Cc2ccc(Cl)c(Cl)c2)NCCO)cc1 (centres undefined) | -16% | 37% | 75% (active) | -5% | -1% | 23.3% | -35% | 27% | 31.1% | -2% | 10% | 11.9% | 4% | 32% | 59.1% | 3% | 48% | 86.2% (active) |
| O=[N+]([O-])c1ccc(O)c(Cl)c1 | -3% | 41% | 68.7% | -2% | 54% | 78.9% (active) | -4% | 44% | 66% | -12% | 57% | 52.2% | -5% | 25% | 64.5% | -5% | 53% | 70.8% (active) |
| CCC[CH2][Sn]([CH2]CCC)([O]C(=O)C(N)CSC)[O]C(=O)C(N)CSC (centres undefined) | 7% | 7% | 90% (active) | 10% | 10% | 89.3% (active) | -5% | -5% | 86.2% (active) | 1% | 1% | 52.9% | -4% | -4% | 88.8% (active) | -18% | -18% | 83.1% (active) |
| c1ccc2c(c1)[As]=c1ccccc1=[As]2 (centres undefined) | 65% | 99% (active) | 89% (active) | 95% (active) | 99% (active) | 91.5% (active) | 58% | 99% (active) | 92% (active) | 36% | 99% (active) | 92.1% (active) | 91% (active) | 98% (active) | 90.2% (active) | 72% (active) | 99% (active) | 91.4% (active) |
